aSyn UTR act – Activators via SNCA 5'UTR binding, MLPCN | AID 1814 | alpha-synuclein 5'UTR reporter, activators screen | 300,000 compounds, 7.1% hits | activity score, % (tested at 7.5 µM), hits read low; in the data active means activity score below about -60%
An asterisk follows results filed as active. The list is a sample of the results.

SMILES	aSyn UTR act
Cc1ccn2cc(-c3cccc(NS(C)(=O)=O)c3)nc2c1	-150*
COc1ccc(OCc2cccc(C(=O)Nc3ccc(CN4CCCCC4)cc3)c2)cc1	-112*
CC(C)(C)c1ccc(C(=O)NCc2ccc(Cl)cc2)cc1	-75*
CCOC(=O)c1ccc(N=NN(C)C)cc1	-156*
Cc1cc(Br)ccc1NC(=O)CNC(=O)Cn1ncc(Cl)c(Cl)c1=O	63
COC(=O)c1ccc(NC(=O)Nc2ccccc2C)cc1	-107*
CCOC(=O)c1[nH]c2ccc(C)cc2c1N	-234*
O=C(NCCc1ccc(O)cc1)c1ccc(Cl)cc1	-121*
CCOC(=O)c1sc(NC(=O)/C=C/c2ccccc2)nc1C	-95*
COc1ccc(-n2cnc3sc(-c4ccccc4)cc3c2=O)cc1	-118*
CCC(=O)Nc1cccc(NC(=O)c2ccc3c(c2)OCCO3)c1	-105*
Cc1ccn2cc(CSc3ccccc3)nc2c1	-88*
CCC1CCCCN1CCCNC(=O)c1ccc2nc(N3CCC(C)CC3)sc2c1 (configuration not stated)	-292*
O=C(CC(SCCO)c1ccc2c(c1)OCO2)c1ccco1 (configuration not stated)	-98*
C=CCNC(=O)c1nc2ccccc2s1	-161*
S=C(NCCc1ccccc1)Nc1ccc(Br)cc1	-126*
C=CCn1cnc2c(NCc3ccccc3)ncnc21	-76*
Cc1ccc(C2=NN=C(NC(=O)CSc3nnc4c5ccccc5n(C)c4n3)SC2)cc1	-99*
CCC(C)NC(=O)c1cc(-c2ccc(OC)cc2)on1 (configuration not stated)	-118*
CCOc1cccc(Nc2ccc([N+](=O)[O-])cn2)c1	-102*
C/C(=N/NC(=O)c1ccco1)c1ccc(NC(=O)c2ccc(F)cc2)cc1	-109*
O=C1C(Cl)=C(Nc2ccccc2)C(=O)c2ccccc21	-190*
Cn1c(=O)oc2cc(S(=O)(=O)N3CCCC(C(=O)NC4CCCc5ccccc54)C3)ccc21 (configuration not stated)	63
CC(C)C(=O)NC(c1ccco1)c1ccc2cccnc2c1O (configuration not stated)	63
CC(C)(C)c1ccc(C(=O)NC(=S)Nn2cnnc2)cc1	-76*
SMILES	aSyn UTR act
O=C(CSc1ccccn1)Nc1ccc2c(c1)C(=O)c1ccccc1C2=O	-68*
O=C(CSc1nnc(SCc2cccc3ccccc23)s1)N/N=C/c1c[nH]c2ccccc12	-78*
CC(C)Oc1cccc(C(=O)NC(=S)Nc2ccccc2)c1	-90*
CCCCCCn1cnc2c(oc3nc4c(cc32)CCCC4)c1=O	-108*
C=CCc1ccc(OC(=O)NC2CCCCC2)c(OC)c1	-106*
CCCC(=O)NC(c1ccccc1OC)c1ccc2cccnc2c1O (configuration not stated)	124
Cc1ccc(NC(=O)NCC2CC2(Cl)Cl)cc1 (configuration not stated)	-165*
Cc1noc(C)c1C(=O)Nc1nc2ccc(Cl)cc2s1	-82*
CC(C)=CC(=O)Nc1ccc(Cl)cc1	-90*
Cc1ccc(S(=O)(=O)N2CCCCC2CCNC(=O)C(=O)Nc2ccccc2F)cc1 (configuration not stated)	-148*
COc1ccc2nc3cc(Cl)ccc3c(Nc3cc(CN4CCCC4)c(O)c(CN4CCCC4)c3)c2n1	104
Cc1nc(SCC(=O)c2ccc(Cl)s2)c2oc3ccccc3c2n1	-94*
Cc1nc(NCc2ccccc2)sc1C(=O)Nc1ccccc1	-148*
COc1ccccc1Nc1nc(C)cs1	-106*
O=C(Nc1cc(Cl)cc(Cl)c1)c1cnn2cccnc12	-97*
Cn1nc(C(=O)Nc2nc3ccccc3[nH]2)ccc1=O	-94*
CCC(Oc1ccccc1)C(=O)Nc1ccc(-c2nnc(-c3ccco3)o2)cc1 (configuration not stated)	-97*
CN(C(=O)Nc1cnc2ccccc2c1)c1ccccc1	-89*
COC(=O)c1ccc(N2CCC(C)CC2)c(N)c1	-99*
Cc1ccsc1/C=C1/SC(N2CCOCC2)=NC1=O	-80*
C/C(=N\NC(=O)c1nn(C)c(C)c1Br)c1cccc(NC(=O)c2ccoc2C)c1	-71*
COc1ccc(-c2cc(C(=O)N3CCCc4ccccc43)no2)cc1	-107*
C/C(=N\NC(=S)Nc1ccccc1)C1Cc2ccccc2C(=O)O1 (configuration not stated)	-154*
COc1ccc(C(=O)c2cnc(/N=C/N(C)C)s2)cc1	-93*
COc1ccc(-c2noc(-c3cccc(Cl)c3)n2)cc1OC	-184*
SMILES	aSyn UTR act
O=C(NC1CCCCCC1)c1c(O)c2ccccc2[nH]c1=O	-132*
COc1ccc(OCc2cc(C(=O)NC3CCOC(C)(C)C3)no2)c2ccccc12 (configuration not stated)	-183*
COc1ccc(N/C=C\C(=O)c2ccc(C)cc2)cc1OC	-84*
C=CCN1C(=O)S/C(=C\c2ccc(N3CCOCC3)cc2C)C1=O	-152*
CS(=O)(=O)c1ccc2nc(NC(=O)c3cc4ccccc4o3)sc2c1	-167*
CCc1ccc(OCC(=O)O/N=C(\N)c2ccncc2)cc1	-99*
CSc1nc(N)nc(SCC(=O)OC(C)C)c1C#N	-82*
COc1cccc(-c2cc(C(=O)Nc3ccc4c(c3)OCO4)no2)c1	-66*
C/C(=N\NC(=O)c1c(Br)cnn1C)c1ccc(NC(=O)c2ccc(F)cc2)cc1	-108*
CCCc1nn(C)c(C(=O)Nc2ccc(CC)cc2)c1Cl	-74*
Cc1cc2nc(-c3ccc(SCC(=O)NC(C)C)nc3)[nH]c2cc1C	-134*
CC(=O)c1ccc(-c2ccc(C(=O)N3CCN(c4ccc(F)cc4)CC3)o2)cc1	-73*
CN1CCSc2ccc(C(=O)Nc3ccc(Cl)cc3)cc21	-215*
CCOC(=O)c1c(C)[nH]c(C(=O)NCc2ccccn2)c1C	-159*
CCOC(=O)c1sc(=NC(=O)COc2ccccc2)n(C)c1C	-90*
Cc1cc(C)cc(C(=O)O/N=C(\N)c2ccc(Br)cc2)c1	-83*
O=C(CSc1nnc(-c2ccco2)o1)c1ccc[nH]1	-158*
O=C(NNc1nc(-c2ccccc2)cs1)c1ccc(F)cc1	76
c1ccc(CSc2nnc(SCc3ccccn3)s2)nc1	-118*
COc1ccc(-c2cn3cc(C)ccc3n2)cc1F	77
O=C(NCCCC1CCCC1)C1CCC(=O)N(Cc2cccc(F)c2)C1 (configuration not stated)	-161*
COc1ccc(NC(=O)c2ccccc2)c([N+](=O)[O-])c1	-144*
CC1CCC(NC(=O)CNC(=O)c2cccs2)CC1 (configuration not stated)	-88*
CC(C)C[C@H](NC(=O)c1nc[nH]c1C(=O)N[C@@H](CC(C)C)C(=O)OC(C)(C)C)C(=O)OCc1ccccc1	61
Cc1ccc(OCC(=O)Nc2ccccc2[N+](=O)[O-])c(Br)c1	-207*
SMILES	aSyn UTR act
O=C(Nc1ccc([N+](=O)[O-])cc1)c1ccc(Cn2cc([N+](=O)[O-])cn2)cc1	79
Cc1ccnc(NC(=S)NC(=O)c2cccs2)c1	-270*
O=[N+]([O-])c1ccc(-c2cn(-c3ccccc3)c(=S)[nH]2)cc1	-101*
CC(=O)C(/C=N/c1cc(-c2ccc(C)cc2)nn1-c1ccccc1)=C(\C)O	-198*
O=C(CSc1ncn[nH]1)Nc1nc(-c2ccccc2)ns1	-63*
COCCCNc1nc(N)c([N+](=O)[O-])c(Nc2cc(OC)ccc2OC)n1	55
Clc1ccc(OCCSc2ncccn2)c(Br)c1	-114*
C=CCn1c(=O)c(C(=O)Nc2ccccc2C)c(O)c2ccccc21	-156*
Cc1nc(SCc2cccc(C(=O)O)c2)nc2c1CCCC2	59
Brc1ccc2ncnc(NCc3ccco3)c2c1	-64*
CCOC(=O)c1sc(Nc2nc3c(OC)cccc3s2)cc1C	-196*
O=C(Nc1ccc(F)c(Cl)c1)c1nsc(Cl)c1Cl	-110*
Cc1cc(C(=O)CSc2nnc(-c3cccnc3)n2-c2ccccc2)c(C)n1CC1CCCO1 (configuration not stated)	-78*
Clc1ccc(N/N=C/c2cccnc2)cc1	-123*
CCc1ccc2[nH]c(C(=O)Nc3ccc(Br)c(C)n3)cc2c1	-146*
COc1ccc2oc(=O)c(C(=O)NC3CCCCCC3)cc2c1	-174*
Oc1ccc(/C=N/Nc2cccc(Cl)n2)c(O)c1	-244*
